Laboratory results published in PubChem BioAssay AID624296 (National Center for Advancing Translational Sciences (NCATS), 2012).
Screen size: about 350,000 compounds; about 9,900 (2.8%) were called active. Inconclusive results (about 15%) are left out. What follows is part of a selection rich in actives, with near analogues and random picks from the rest. Entries that show only a call come without a potency. Values without a mark were called inactive. Calls come from the whole dose curve; as a rule, active = well fitted activation curve with a large enough effect; inconclusive = small, poorly fitted or top-dose-only effect; inactive = no such curve, though single readings can be large or run the other way.

Test: A quantitative high throughput screen for small molecules that induce DNA re-replication in MCF 10a normal breast cells. Note: nearly all actives have a fitted effect of over 50% in size.
Settings: MCF 10A DNA re-replication, Hoechst nuclear intensity, 48 h; series mostly up to 46.1 µM
Potency is the fitted concentration of half-maximal effect.

Row | SMILES | Potency | activity, positive = re-replication
1 | CC(Oc1ccc(Br)cc1)C(=O)NC1CCCCCC1 (stereo unspecified) | inactive | 
2 | C=C(C)CNc1cc(S(=O)(=O)N2CCOCC2)ccc1Oc1ccccc1 | inactive | 
3 | O=C1OC(Oc2ccc(Br)cc2)(c2ccccc2)c2ccccc21 (stereo unspecified) | 11.6 µM (active) | 
4 | Nc1ccc2c(c1)C(=Cc1cccnc1)c1ccccc1-2 | inactive | 
5 | COc1ccc(Br)cc1CN(C)C(=O)C1CC(=O)N(C2CCCC2)C1 (stereo unspecified) | inactive | 
6 | O=C(Nc1ccccc1N1CCCC1)c1ccc2ccccc2c1 | inactive | 
7 | Cc1ccc2cc(/C=N/Nc3ccc(C(=O)O)cc3)c(Cl)nc2c1 | 6.51 µM (active) | 
8 | O=C(COC(=O)c1cccnc1Cl)NC(=O)NC1CCCCC1 | inactive | 
9 | CCC(=O)Nc1ccc(S(=O)(=O)NCC2CCCO2)cc1 (stereo unspecified) | inactive | 
10 | COc1ccc(C(=O)N2CCN(c3ncccn3)CC2)cc1S(=O)(=O)N1CCOCC1 | inactive | 
11 | CCCn1c(N)c(C(=O)CSc2nnc3n2CCCCC3)c(=O)[nH]c1=O | inactive | 
12 | COc1ccc(Cl)cc1NC(=O)CN1CCN(C(=O)N2CCOCC2)CC1 | inactive | 
13 | Cc1noc(C)c1C(=O)N1CCOCC1 | inactive | 
14 | COc1cccc(NC(=O)COC(=O)c2ccc3ccccc3n2)c1 | inactive | 
15 | O=S(=O)(Nc1cc(Cl)ccc1N1CCOCC1)c1ccccc1Cl | inactive | 
16 | COc1cc(/C=N/NC(=O)c2cc(-c3ccccc3C)nc3ccccc23)cc(OC)c1O | inactive | 
17 | O=[N+]([O-])c1ccc(N=NNc2ccc([N+](=O)[O-])cc2)cc1 | inactive | 
18 | Cc1cc(CO)nn1-c1ccc([N+](=O)[O-])cc1 | inactive | 
19 | O=C1c2cccc3cc(Br)cc(c23)C(=O)N1Nc1ccccc1 | inactive | 
20 | CCOC(=O)CCCN1CC(O)=C(c2nc3ccccc3s2)C1=N | inactive | 
21 | COc1ccc(-c2csc(NC(=O)COC(=O)c3ccc(Br)o3)n2)cc1 | inactive | 
22 | Cc1cc(NC(=O)C(C)SCC(=O)Nc2cccc(S(=O)(=O)N3CCCCCC3)c2)no1 (stereo unspecified) | inactive | 
23 | COc1cc(/C=C/C(=O)OCC(=O)NCCCc2ccccc2)ccc1O | inactive | 
24 | O=C(Nc1cccc(S(=O)(=O)N2CCCC2)c1)c1cncc(Br)c1 | inactive | 
25 | COc1cc(-c2c(-c3ccc4c(c3)OCO4)noc2C)ccc1F | 20.6 µM (active) | 
26 | COc1ccc(C(=O)CSc2nc(C)cc(C)n2)cc1[N+](=O)[O-] | inactive | 

Row | SMILES | Potency | activity, positive = re-replication
27 | CCCN(C(=O)COC(=O)CNS(=O)(=O)c1ccc(NC(C)=O)cc1)C1CCS(=O)(=O)C1 (stereo unspecified) | inactive | 
28 | C/C(=N\NC(=O)c1ccccc1F)c1ccccn1 | 23.1 µM (active) | 
29 | O=C(NCCSCc1ccccc1)c1ccc(Cl)c(S(=O)(=O)N2CCOCC2)c1 | inactive | 
30 | CC(C)=CCc1c(O)c(CC=C(C)C)c2occ(-c3ccc(O)cc3)c(=O)c2c1O | 9.2 µM (active) | 
31 | Cc1ccc(S(=O)(=O)N2CCN(C(=O)Cn3c(=O)cnc4ccccc43)CC2)c(C)c1 | inactive | 
32 | O=C(CC1NCCNC1=O)Nc1ccc(Oc2ccccc2)cc1 (stereo unspecified) | inactive | 
33 | CN(c1ccc(OCC(=O)O)cc1)S(=O)(=O)c1ccc2ccccc2c1 | inactive | 
34 | CC(OC(=O)Cc1ccc(F)cc1)C(=O)N1CCc2ccccc21 (stereo unspecified) | inactive | 
35 | Cc1ccc(C)c(NC(=O)COC(=O)c2nn(C)c(=O)c3ccccc23)c1 | inactive | 
36 | COc1ccc(CC(=O)N[C@@H]2c3cc(OC)c(OC)cc3C[C@H]2OCc2ccccc2)cc1 | inactive | 
37 | O=C(COC(=O)c1cc(S(=O)(=O)N2CCOCC2)ccc1F)NC1CC1 | inactive | 
38 | CC(C)Sc1nc(N)nc2c1ncn2C1OC(CO)C(O)C1O (stereo unspecified) | inactive | 
39 | O=C(Nc1cccc(F)c1)c1cc(-c2ccco2)nc2ccccc12 | inactive | 
40 | COC1=CC(=O)OC(C)(c2ccccc2)C1 (stereo unspecified) | inactive | 
41 | Cc1ccc(O)c(NC(=O)COc2cc(C)ccc2C)c1 | inactive | 
42 | CC(C)(C)c1ccc(C(=O)NCC(=O)OCN2C(=O)c3ccccc3C2=O)cc1 |  | -182% [at 0.0737 µM]
43 | c1ccc(-n2nnnc2-c2cccnc2)cc1 | inactive | 
44 | O=C(O)CCC(=O)N(Cc1cccs1)Cc1cccs1 | inactive | 
45 | CCCn1c(C)cc(C(=O)COC(=O)c2c(C)nn(-c3ccccc3)c2C)c1C | 9.2 µM (active) | 
46 | CC(=O)n1cc([C@H]2C=C(C(=O)N3CCOCC3)O[C@@H](OCc3ccc(CO)cc3)C2)c2ccccc21 | inactive | 
47 | O=c1c2cc(Br)ccc2nc(-c2cccc(Cl)c2)n1O | 2.91 µM (active) | 
48 | Cc1cccn2c(=O)c3cc(C(=O)NCC4CCCO4)c(=N)n(Cc4ccc(F)cc4)c3nc12 (stereo unspecified) | 1.84 µM (active) | 
49 | COc1ccc(CNC(=O)COC(=O)c2c(C)nn(-c3ccccc3)c2C)cc1OC | inactive | 
50 | CCS(=O)(=O)c1cc([N+](=O)[O-])c(Sc2ccccc2N)s1 | inactive | 
51 | CC(C)(C)c1ccc(/C=C/C(=O)Nc2ncccn2)cc1 | inactive | 
52 | CN1CCN(c2ccc(NC(=O)c3ccccc3)cc2)CC1 | inactive | 

Row | SMILES | Potency | activity, positive = re-replication
53 | COc1ccc(-c2cc(C(=O)N(C)Cc3ccccc3)c3ccccc3n2)cc1 | 3.66 µM (active) | 
54 | Cc1cccc(NC(=O)/C(=C\c2ccco2)NC(=O)c2ccccc2)c1 | inactive | 
55 | CCN(C[C@H]1N[C@@](CC)(C(=O)OC)[C@H]2C(=O)N(C)C(=O)[C@@H]12)C(=O)Nc1ccc(F)cc1 | inactive | 
56 | O=C(O)/C=C/c1cn(Cc2ccccc2)nc1-c1cccs1 | inactive | 
57 | COC(=O)Cc1nc2c(N)nc(N)nc2[nH]c1=O | inactive | 
58 | COc1ccccc1C(=O)Nn1c(-c2cccs2)nc2ccccc2c1=O | inactive | 
59 | COc1ccc(/C=N/NC(=O)Nc2ccc3nsnc3c2)c(OC)c1 | 13 µM (active) | 
60 | CCOC(=O)N1CCN(C(=O)c2ccccc2N(Cc2ccccc2)S(=O)(=O)c2ccc(OC)cc2)CC1 | 13 µM (active) | 
61 | COc1ccccc1C1=CC(=O)C[C@H](c2ccc(F)cc2)C1 | inactive | 
62 | O=C(O)c1ccc(NC(=O)C2CCCCC2)cc1 | inactive | 
63 | Cc1cccc(NC(=O)C2CCCN2S(=O)(=O)c2ccc(F)cc2)c1C (stereo unspecified) | inactive | 
64 | O=C(COC(=O)c1ccc(Br)o1)NC12CC3CC(CC(C3)C1)C2 | inactive | 
65 | O=C(CCn1c(=O)[nH]c2ccccc2c1=O)NCCCN1CCN(c2cccc(Cl)c2)CC1 | inactive | 
66 | Cc1occc1C(=O)Nc1cccc(S(=O)(=O)N2CCOCC2)c1 | inactive | 
67 | CCC1(C)Cc2c(sc3[nH]c(=S)n(Cc4ccccc4)c(=O)c23)CO1 (stereo unspecified) | 13 µM (active) | 
68 | O=C(CN1C(=O)NC2(CCCCCC2)C1=O)NCc1ccc(F)cc1 | inactive | 
69 | Cc1ccc(C(C)C)cc1OCCN1CCCC1 | inactive | 
70 | COc1ccccc1C(=O)OCC(=O)Nc1cccc(S(=O)(=O)NC2=NCCCCC2)c1 | 18.4 µM (active) | 
71 | CC(C)c1nnc(NC(=O)C2CCCN2S(=O)(=O)c2ccc(Cl)cc2)s1 (stereo unspecified) | inactive | 
72 | O=C(CN1CCN(c2nc(-c3ccccc3)cs2)CC1)NCc1ccc2c(c1)OCO2 | 11.6 µM (active) | 
73 | O=c1c2ccccc2[nH]c(=S)n1CCN1CCC(=C(c2ccc(F)cc2)c2ccc(F)cc2)CC1 | 18.4 µM (active) | 
74 | Cc1cccc(NC(=O)c2nnn(-c3cccc(C(F)(F)F)c3)c2N)c1 | inactive | 
75 | CC(=O)OC1CCC2(C)C(=CCC3C4CC(=O)N(O)C(=O)C4(C)CCC32)C1 (stereo unspecified) | inactive | 
76 | c1ccc(CSc2ncnc3c2sc2nc(N4CCOCC4)c4c(c23)CCCC4)cc1 | inactive | 
77 | Cc1ccc(NC(=O)CCNC(=O)c2ccc([N+](=O)[O-])cc2)cc1S(=O)(=O)N1CCOCC1 | inactive | 
78 | CC(C)(C)c1ccc(C(=O)NCCn2c(N)c(C#N)c3nc4ccccc4nc32)cc1 | 7.31 µM (active) | 

Row | SMILES | Potency | activity, positive = re-replication
79 | O=C(Cn1cnc2c(OCc3ccccc3)ncnc21)NCc1nc2ccccc2[nH]1 | inactive | 
80 | O=C(NCC1CCCO1)c1ccc(S(=O)(=O)Nc2ccc(F)cc2)cc1 (stereo unspecified) | inactive | 
81 | Cc1ccc(OCCCC(=O)Nc2ccc3c(c2)OCCO3)cc1 | inactive | 
82 | COc1ccccc1S(=O)(=O)NCc1ccc(C(=O)N(C)Cc2ccc(F)cc2)cc1 | inactive | 
83 | CC1CCC(CN2CCN=C2N(C)C)CC1 (stereo unspecified) | inactive | 
84 | O=S(=O)(NCCOc1cccc2cccnc12)c1ccc(F)cc1 | 10.3 µM (active) | 
85 | O=c1cc(N2CCN(Cc3ccccc3)CC2)c(-c2ccccc2)n[nH]1 | inactive | 
86 | COc1ccc(/C=C2/CCCc3ccccc3C2=O)cc1 | 1.64 µM (active) | 
87 | COCCN(Cc1ccccc1)C(=O)Cc1ccc(S(=O)(=O)N2CCOCC2)s1 | inactive | 
88 | Cc1ccc(O)c(CNc2nc3ccccc3[nH]2)c1 | inactive | 
89 | CCOC(=O)[C@H]1[C@H]2COc3cc(OC)ccc3[C@@H]2N2C(=O)CN(Cc3ccc(Cl)cc3)C(=O)[C@@]12C | inactive | 
90 | COc1cccc(NC(=O)CN(C)C(=O)/C=C/c2cn(-c3ccccc3)nc2-c2cccs2)c1 | inactive | 
91 | O=C(O)c1ccc(N/N=C/c2cn(-c3ccccc3)nc2-c2cccs2)cc1 | 23.1 µM (active) | 
92 | CC(C)(C)OC(=O)CNC(=O)c1[nH]cnc1C(=O)N[C@@H](CCCCN)C(=O)OC(C)(C)C | inactive | 
93 | COc1ccccc1C1C2=C(COC2=O)Nc2cc3c(cc21)OCO3 (stereo unspecified) | inactive | 
94 | N#Cc1cccc(NC(=O)COC(=O)c2ccccc2C(=O)c2ccc(Cl)c([N+](=O)[O-])c2)c1 | 2.91 µM (active) | 
95 | CCOC(=O)c1c(CN(C)C)n(-c2ccccc2)c2cc(Br)c(O)cc12 | inactive | 
96 | CS(=O)(=O)c1ccc2nc(NC(=O)c3ccc(N4CCCC4=O)cc3)sc2c1 | inactive | 
97 | CCOC(=O)c1c(-c2ccccc2)oc2cc(Br)c(O)cc12 | 16.4 µM (active) | 
98 | O=C(COc1ccccc1F)NNC(=O)c1cc(Br)ccc1Cl | inactive | 
99 | COc1ccc(-c2cc(C(=O)NCCCN3CCCC3=O)c3ccccc3n2)cc1OC | inactive | 
100 | Cc1ccc(S(=O)(=O)N2[C@@H](c3cccc4ccccc34)C(C(=O)O)=C[C@H]2C(C)(C)C)cc1 | inactive | 
101 | Cc1nc(N)nc(Cl)c1CCC1OCCO1 | inactive | 
